Pf Dd2 inh = inhibitors of Plasmodium falciparum Dd2 growth; P. falciparum Dd2 growth, SYBR Green, 72 h; Potency, µM (doses to about 28.9 µM), hits mostly inhibitors; 120,000 compounds, 4.3% hits; active = well fitted inhibition curve with a large enough effect; also: nearly all actives have a fitted effect of over 65% in size
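Infected erythrocytes (Dd2, 0.3% parasitemia, 2.5% hematocrit final) are added to compound in RPMI-1640/Albumax II medium, grown 72 h at 37C in low oxygen, then lysed with saponin/Triton-X containing SYBR Green and read by fluorescence.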
Each line names hits and unclear results; the compound was inactive in the other large screens. Only a selection was taken, and hits are over-represented in it overall.

CC(C)(C)c1ccc(C(=O)Nc2nc3c(s2)C[C@@H]2[C@](C)(CO)[C@H](O)CC[C@@]2(C)[C@@H]3CC(=O)N2CCC(C(N)=O)CC2)cc1	Pf Dd2 inh 11µM
COc1cc(Cl)c(C)cc1NC(=O)C1CCCN(c2ncnc3onc(-c4ccc(F)cc4)c23)C1 (configuration not stated)	Pf Dd2 inh 11.2µM
CN1C(=O)[C@@H]2C[C@@H](CN2C(=O)c2ccc3c(c2)OCO3)Oc2ccccc21	none
O=C1N(Cc2ccccc2)c2ccccc2C12CCN([S+](=O)([O-])c1ccccc1)C2 (configuration not stated)	none
COc1ccc2cc(C3CN(C(=O)c4cccn4C)CCO3)ccc2c1 (configuration not stated)	none
COc1ccc(NC(=O)NC[C@H]2Cn3cc(-c4ccc(C)cc4)nc3CO2)cc1	Pf Dd2 inh 2.5µM
C#CCNC(=O)c1onc(-c2ccc(F)cc2)c1[C@H](C)O	none
Cn1c(CN2CCC(O)CC2)nnc1C1CCCN(C(=O)CCN)C1 (configuration not stated)	none
COc1ccc(CN2CCC(O)(c3csc(CN4CCN(C)CC4)n3)CC2)cc1	none
CCOCCCN(Cc1ccco1)C(=O)c1cc2c(=O)[nH]c3ccc(C)cc3c2s1	Pf Dd2 inh 10µM
COC1CN(c2ccc(C)cc2)C12CCN(C(=O)c1ccncc1)CC2 (configuration not stated)	none
O=C(Cn1nc2n(c1=O)CCCCC2)NCCC1=CCCCC1	none
COCC1CN(C)CC12CCN(Cc1ccc(OC)cc1)CC2 (configuration not stated)	none
O=C(Nc1ccc([C@@H](O)[C@H]2COCC(=O)N2Cc2ccccc2)cc1)c1ccc(F)cc1	none
CC(C)CNC(=O)N1CC(Oc2ccc(-c3nc(-c4ccccc4)no3)cc2)C1	none
CC1=C[C@@H](CN2CCN(c3ncccn3)CC2)[C@H](C(C)C)C[C@H]1Cc1nnc(COc2ccc(F)cc2)o1	Pf Dd2 inh 0.89µM
COCCOC1CCOC2(CCN(C(=O)Cc3c[nH]c4ccccc34)CC2)C1 (configuration not stated)	Pf Dd2 inh 11µM
O=C(CCC1CCCN(CC2=Cc3cc(Cl)ccc3OC2)C1)Nc1ccccc1F (configuration not stated)	none
CCNC(=O)NC[C@H]1O[C@H](Cc2cc(CN(C)Cc3ccccc3)on2)CC[C@@H]1O	none
CCO[C@H]1CN(Cc2cnc(-c3ccccc3C)s2)C[C@@H]1O	none
Cc1nc(CN2C[C@H](C(=O)NCc3cccc(F)c3)C[C@@H]2c2ccc(F)cc2)cs1	Pf Dd2 inh 14µM
COCCn1c(=O)c2c(n1Cc1ccccc1)CN(C(=O)COc1ccccc1)CC2	none
COc1ccc(CN2CCC[C@H]2c2nc(-c3ccnc(N4CCOCC4)c3)no2)cc1	none
Cc1ncsc1CN1CCCC(C(=O)NCc2ccccc2)CCNC(=O)CC1 (configuration not stated)	none
COc1cc(C2c3c(oc4ccccc4c3=O)C(=O)N2Cc2ccccc2Cl)ccc1O (configuration not stated)	none
CC(C)NC(=O)C1CCC(=O)N1C1CCN(C(=O)CCC2CCCC2)CC1 (configuration not stated)	none
O=C(c1ccn[nH]1)N1CCN(Cc2cn3ccccc3n2)CC(O)C1 (configuration not stated)	none
COc1ccc2c(c1)OCC(CNC(=O)CN1CCOCC1)C2 (configuration not stated)	none
O=C(NC1CC(c2nnc(CO)n2C2CC2)C1)c1scc2c1OCCO2 (configuration not stated)	none
FC(F)(F)CN1C2CCC1CN(c1cc(Cl)ncn1)C2	none
CN1CC(=O)N(C2CCNCC2)Cc2c(NC3CCCCCC3)ncnc21	none
N#C/C(=C/c1ccc(Cl)cc1Cl)c1nc2ccccc2c(=O)[nH]1	none
O=C(Nc1ccc2[nH]ccc2c1)c1ccc(-c2ncc3cnc(C4=CCOCC4)cn23)cc1	Pf Dd2 inh 1.6µM
Cc1ncsc1C1N(C2CCN(C(=O)c3cnccn3)CC2)C(=O)C12CCCC2 (configuration not stated)	none
NC(=O)C1(N2CCCCC2)CCN(C(C(=O)O)c2ccc(N)c(F)c2)CC1 (configuration not stated)	none
Cc1cnccc1N1CCCN(C(=O)c2cccc(C3CCCNC3)c2)CC1 (configuration not stated)	none
Cc1cc(C)c(CNC(=O)c2nc(-c3ccccc3C#N)cc3c2ccn3C(C)C)c(=O)[nH]1	none
COC(=O)c1nnn(-c2cccc(C)c2)c1C(=O)OC	none
Fc1ccc(-c2ccc3ncc(Nc4ncccn4)n3n2)cc1	none
O=C(Nc1ccccc1F)N1CC2CCC(C1)N2Cc1ccc(-c2ccsc2)cc1	none
N#Cc1ccc(CN2C[C@@H](CO)[C@H](c3ccncc3)C2)cc1	none
O=C(Nc1cccn2nc(C3CCC3)nc12)c1cccc(C(F)(F)F)c1	Pf Dd2 inh 4.5µM
CC(C)CN1C(=O)c2ccccc2C(C(=O)Nc2nncs2)C12CCCC2 (configuration not stated)	Pf Dd2 inh 13µM
CCN(CC)C(=O)C[C@@H]1c2nc(NC(=O)c3cccs3)sc2C[C@@H]2[C@](C)(CO)[C@H](O)CC[C@]21C	Pf Dd2 inh 3.98µM
COc1ccc(-c2nn(C)c3sc(C(=O)N4CCN(c5ccccc5F)CC4)cc23)cc1OC	none
CCc1ccccc1S(=O)(=O)N1CCN(C2CCN(CCC(C)C)C2=O)CC1 (configuration not stated)	Pf Dd2 inh 10µM
Cc1ccc(Cn2nc3n(c2=O)-c2cc(Cl)ccc2OC3)cc1	none
COc1ccc(CCC(=O)N2CCC[C@H]2c2nc(-c3ccccc3)no2)cc1	none
CCN(CCNc1ncncn1)c1cccc(C)c1	none
CC(C)NC(=O)N(C1CC1)C1CCOC2(CCN(C(=O)CCCc3ccccc3)CC2)C1 (configuration not stated)	none
O=C(NCc1ccnc2[nH]ccc12)c1ccc2c(c1)OCO2	none
CCCCNC(=O)c1cc(NC(=O)CC)cc2nc(C)ccc12	none
COc1ccc(C(=O)NCC2CCOC2)cc1OC1CCN(C(C)C)CC1 (configuration not stated)	none
Cc1cnc(-c2cccnc2)n1CC1CCNCC1	none
O=C(N[C@@H]1C[C@H](Cn2cc(C3CC3)nn2)[C@@H](O)[C@H]1O)c1ccccc1	none
CC(C)CCN1CCC(N2CCN(S(=O)(=O)c3ccc4c(c3)CCC4)CC2)C1=O (configuration not stated)	Pf Dd2 inh 7.1µM
N#Cc1ccc([S+](=O)([O-])N2CCC3(CC2)OCCN(CC2CC2)C3=O)cc1	none
COc1cccc(-c2cc3c(=O)n(CCNC(=O)c4ccccc4F)ccn3n2)c1	Pf Dd2 inh 13µM
Fc1ccc(C2Cn3nnc(-c4nc(-c5ccc6c(c5)OCO6)no4)c3CO2)cc1 (configuration not stated)	none
Cc1ccc(C)c(Nc2cc(C(=O)NCCCN(C)C3CCCCC3)c3ccccc3n2)c1	none

Bioassay records as filed in PubChem.
